High-throughput results (PubChem BioAssay)
Only some compounds are listed: those with a hit (about 4.1% of all), similar ones and a draw of the others.
ssDAF-12 act: S. stercoralis DAF-12 nuclear receptor activators, primary screen, cell-based, luminescence, HEK293, GRIP1 co-expression, lit1-tk-luc. HEK293 ssDAF-12/GRIP1 lit1-tk-luc reporter; % of 3 µM dafachronic acid response. Nuclear hormone receptor DAF-12 (Strongyloides stercoralis). 1% of 370,000 active. AID 652126, 2013. activation, % at 6.8 µM;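 active = activation above the mean over all tested compounds plus 3 SD, cut at about 0.9% in these data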
DAX1 inh-1: DAX1 (NR0B1) inhibitors, primary screen, cell-based, HEK293, Gal4-DAX1, luciferase luminescence; HEK293 Gal4-DAX1 luciferase reporter; inhibition, % at 6.75 µM; 0.99% of 340,000 active;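 active = inhibition above the mean over all tested compounds plus 3 SD, cut at about 4.2% in these data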;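 note: inhibition shows as a rise in luminescence from relieved DAX1 repression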
Target sequence (P51843 207-470 limits assumed): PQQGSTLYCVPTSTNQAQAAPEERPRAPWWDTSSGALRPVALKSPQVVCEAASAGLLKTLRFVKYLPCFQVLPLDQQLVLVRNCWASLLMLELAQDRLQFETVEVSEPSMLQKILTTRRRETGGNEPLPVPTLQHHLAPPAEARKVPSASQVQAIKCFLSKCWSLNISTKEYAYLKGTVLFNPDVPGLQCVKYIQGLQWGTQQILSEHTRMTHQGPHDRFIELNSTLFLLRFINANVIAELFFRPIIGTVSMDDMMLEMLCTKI
hgDAF12 agonist: H. glycines DAF-12 receptor agonists, primary screen, cell-based, luminescence, HEK293, GAL4 fusion, UAS-luciferase; HEK293 GAL4-hgDAF12 UAS-luciferase reporter, agonist luminescence; normalized to butyrate control; activation, % at 6.8 µM; 1.8% of 370,000 active; AID 687014, 2013;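 active = activation above a cutoff set at the mean of all screened compounds plus 3 SD, cut at about 10% in these data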
DAX1 inh-2: DAX1 (NR0B1) inhibitors on StAR promoter, primary screen, cell-based, luminescence, SF-1 (NR5A1), full-length DAX-1 | HEK293T StAR-luciferase reporter, SF-1/DAX-1 repression relief | inhibition, % at 6.8 µM | 1.1% of 370,000 active | AID 652010, 2013;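 active = inhibition above the mean over all tested compounds plus 3 SD, cut at about 3.6% in these data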;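 note: higher inhibition means more luminescence from relief of DAX-1 repression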
hcDAF-12 act: H. contortus DAF-12 nuclear receptor activators, primary screen, cell-based, luminescence, HEK293, lit1-tk-luc reporter; HEK293 hcDAF-12 lit1-tk-luc reporter; 0% DMSO, 100% Δ7-dafachronic acid; 1.4% of 370,000 active; activation, % at 6.8 µM;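 active = activation above the mean of all tested compounds plus 3 SD, cut at about 5.5% in these data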
A number is an active result; - = inactive; . = not tested or not shown.

SMILES	ssDAF-12 act	DAX1 inh-1	hgDAF12 agonist	DAX1 inh-2	hcDAF-12 act
CN(CCO)c1cccc2c1S(=O)(=O)N(Cc1cn(Cc3ccccc3C(F)(F)F)nn1)Cc1ccccc1O2	-	.	-	-	-
S=c1[nH]nc(-c2ccn[nH]2)n1-c1ccccc1Cl	1.2	-	-	-	-
COc1ccc(OC)c(NC(=O)CSc2ccc3nnc(-c4cccnc4)n3n2)c1	-	-	-	-	-
N#CCn1c2ccccc2c2nc3ccccc3nc21	-	-	-	-	-
CC(C)C[C@@H](CO)N1Cc2nnn(Cc3ccccc3)c2-c2ccccc2S1(=O)=O	-	.	-	-	-
Cc1c(C(N)=O)c(N)c(C(=O)c2ccccc2)n1-c1ccccc1	-	5.0	-	-	-
O=C(Nc1ccccn1)c1ccc2c(c1)OCCO2	-	-	13	4.2	-
CC1=NN(c2ccccc2)C(=O)C1N=Nc1ccc(N)cc1 (stereo unspecified)	-	-	-	-	-
CCC1CCCCN1CCCNC(=O)c1c(O)nc2ccccn2c1=O (stereo unspecified)	-	-	-	-	-
CCCCc1cc(=O)oc2cc(C)cc(OCC(=O)N3CCC(C(=O)O)(c4ccccc4)CC3)c12	-	-	-	-	-
CC(C)CCNC(=O)C(=O)Nc1ccccc1	-	-	13	-	-
CC(C)CN(C(=O)COC(=O)c1ccc(Br)o1)c1c(N)n(Cc2ccccc2)c(=O)[nH]c1=O	-	-	-	-	-
CCCC(C(=O)NCC1CCCO1)N(C(=O)CNS(=O)(=O)c1ccccc1)c1ccc(F)cc1 (stereo unspecified)	-	4.6	-	-	-
Fc1ccc(F)c(C2=NNC(=NCC3CCCO3)SC2)c1 (stereo unspecified)	-	-	11.8	-	-
CCOc1ccc2oc(C(=O)NC(C)(C)CC)c(C)c2c1	-	-	13	-	-
CCOC(=O)CC(=O)Nc1nnc(C(C)C)s1	-	5.3	-	-	-
Cc1occc1C(=O)N/N=C/C=C/c1ccc(N(C)C)cc1	-	-	12	3.8	-
CN(Cc1ccccc1)S(=O)(=O)c1cccc(C(=O)O)c1	-	-	-	-	-
CCn1cnc2sc(C(=O)Nc3ccc4c(c3)OCO4)c(C)c2c1=O	-	-	13	-	-
CC(C)[C@H]1Cn2nncc2Cn2c3ccccc3c(=O)n21	-	.	-	-	-
C=CCN1C(=O)[C@@H](CC(=O)N2CCN(C(=O)c3ccco3)CC2)[C@]2(C(=O)OCC)CCCCC/C=C/12	-	.	-	-	-
CC(=O)Nc1ccc(NC(C)=C(C#N)C#N)cc1	-	4.3	-	-	-
CCCC1CCC2(CC1)CCC2OC(=O)Nc1ccccc1OC (stereo unspecified)	-	.	-	.	-
Cc1nnc(NC(=O)CSc2nnc(C)n2Cc2ccccc2)s1	-	-	-	-	-
COc1ccc(/C=C2\COc3ccccc3C2=O)c(OC)c1	-	-	-	-	-
SMILES	ssDAF-12 act	DAX1 inh-1	hgDAF12 agonist	DAX1 inh-2	hcDAF-12 act
Cc1cccc(NC(=O)c2n[nH]c([N+](=O)[O-])c2Br)c1C	-	-	11	3.6	-
Cc1ccc(Nc2nc(N)nc(CSc3nccn3C)n2)cc1	0.9	-	11	-	-
CC(C)c1ccc(OCC(=O)NC2=NCCS2)cc1	-	-	-	3.7	-
O=C(N/N=C\c1cc2c(cc1Cl)OCO2)c1cccs1	-	-	13	-	-
O=C(O)CCc1ccc(S(=O)(=O)Nc2ccccc2C(=O)NCCc2ccccc2)cc1	1.0	-	-	-	-
COCCCNC(=O)CC1C[C@H](C(=O)N2CCOCC2)[C@@]2(C)c3[nH]c4ccc(OC)cc4c3CCN2C1=O (stereo partly specified)	-	-	-	4.1	-
CCOC(=O)NNc1nncc2ccccc12	-	-	-	-	-
COn1c(-c2ccccc2)nc2ccc(Cl)cc21	-	-	12	-	-
COc1ccc(/C=N/NC(=O)c2ccc3c(c2)OCCO3)cc1[N+](=O)[O-]	-	-	-	-	-
CC(C)(C)c1ccc(NC(=O)C2=CC=CN3CCS(=O)(=O)N=C23)cc1	-	-	-	3.9	-
COc1cc(C=NN=c2sc3ccccc3n2C)ccc1OCCO	-	.	12.2	-	-
NC(=O)C1(NC2CCCCC2)CCN(Cc2ccccc2)CC1	-	-	-	-	-
FC(F)(F)c1nnc2ccc(Sc3ccccn3)nn12	-	-	-	-	-
O=C(c1cc(-c2ccc(F)cc2)on1)N1CCCc2ccccc21	-	-	-	-	-
Cc1occc1-c1nnc(SCC(=O)NCc2ccc(Cl)cc2)n1-c1ccccc1	-	.	-	-	-
C[C@@H]1COc2cc(F)ccc2S(=O)(=O)N1C	-	.	-	-	-
COCCNC(=O)CN1CCOc2ccccc21	-	-	-	-	-
NC(=O)CCn1c(C(=O)c2cccc([N+](=O)[O-])c2)c2ccccc2[n+]1[O-]	1.1	-	-	-	-
c1ccc(-c2nnc(-c3ccco3)o2)cc1	-	-	11	-	5.8
Cn1c(CCC(N)=O)nnc1SCC(=O)Nc1cc(S(=O)(=O)N2CCCC2)ccc1Cl	-	-	-	-	-
Cc1ccc2nc(-c3ccc(NS(=O)(=O)c4ccc(F)c(F)c4)cc3)sc2c1	-	-	17	5.8	6.4
CN(C)C(=O)CSc1nnc(-c2ccc(S(=O)(=O)N3CCCC3)cc2)n1C	-	-	-	-	-
O=C(NCCN1CCC(Cc2ccccc2)CC1)C1CCCN(S(=O)(=O)c2ccc(Cl)s2)C1 (stereo unspecified)	-	.	-	-	-
O=C(O)CC/C(=C\c1ccccc1[N+](=O)[O-])c1nc2ccccc2s1	-	-	-	-	-
COc1ccc2c(c1)CO[C@H]([C@H](O)CO)[C@H]2/C=C/c1ccccc1	-	.	-	-	-
c1ccc2c(c1)CCc1c(-c3ccncc3)n[nH]c1-2	1.6	-	-	-	-
CCOC(=O)CC(C)(C)/C(C)=N/Nc1ccc([N+](=O)[O-])cc1[N+](=O)[O-]	-	-	-	-	-
CSc1nc2ccc(NC(=O)C3=NNC(=O)CC3)cc2s1	-	-	-	-	5.6
O=C1NN(c2ccccc2)C(=O)/C1=C\c1coc2ccc(O)cc2c1=O	-	-	-	-	-
